Data published in PubChem BioAssay (NCI).
Compounds without any hit were thinned out: in the full panel of roughly 83,000, 20% have a hit.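 Treatment: one concentration, 48 hours, 96-well format. Scoring: percent growth, with anything below 10 considered active.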 The source made the active and inactive calls.

Legend:
Experiment in all cases: NCI-60 one-dose screen, 48 h (100 = growth as untreated, 0 = no growth, -100 = all killed)
Details in all cases: 10 µM
[1] = test system: RPMI-8226 leukemia
[2] = test system: OVCAR-8 ovarian
[3] = test system: OVCAR-5 ovarian
[4] = test system: SK-OV-3 ovarian
[5] = test system: IGROV1 ovarian
[6] = test system: OVCAR-3 ovarian
[7] = test system: HS 578T breast
[8] = test system: NCI/ADR-RES ovarian
[9] = test system: T-47D breast
[10] = test system: OVCAR-4 ovarian

Measured: growth

CCCCCCCCCCCCC1C/C=C\CCCC(=O)O1 (configuration not stated)
inactive: [1] 89.7% | [2] 104% | [3] 101% | [4] 95.5% | [5] 110% | [6] 107% | [7] 113% | [8] 119% | [9] 91.2%

N#Cc1ncc(-c2cc(F)c(F)c(F)c2)c(NC2CCCCCC2)n1
inactive: [1] 81.1% | [2] 96.2% | [3] 104% | [10] 77.8% | [4] 88.3% | [5] 93.5% | [7] 73.3% | [8] 95.3% | [9] 72.6%

Clc1cccc(-c2nc(-c3cccs3)no2)c1
inactive: [1] 93.7% | [2] 107% | [3] 108% | [10] 65.8% | [4] 106% | [6] 104% | [7] 136% | [8] 107% | [9] 66.7%

CCN(CC)CCNc1ccc(CO)c2oc3cc(Cl)ccc3c(=O)c12
inactive: [1] 85.7% | [2] 59.4% | [3] 104% | [10] 78.7% | [4] 92.9% | [6] 91.8% | [7] 99% | [8] 74.2% | [9] 117%

O=C(Nc1nc2ccccc2s1)Nc1ccc([N+](=O)[O-])cc1Cl
active: [2] -26.4% | [10] -45.6%
inactive: [1] 36.9% | [3] 105% | [4] 63.9% | [6] 38.1% | [7] 70.7% | [8] 14.4% | [9] 61.7%

CCOC(=O)CNC(=O)CCCCSc1ncnc2nc[nH]c12
inactive: [1] 107% | [2] 108% | [3] 90.1% | [10] 111% | [4] 115% | [6] 112% | [7] 107% | [8] 97.3% | [9] 100%

COc1ccc(-c2nn(-c3cccc(NC(=O)c4ccc(Cl)c(Cl)c4)c3)cc2-c2ccncc2)cc1Cl
inactive: [1] 58% | [2] 75.5% | [3] 92.4% | [10] 93.3% | [4] 82.2% | [5] 84.5% | [7] 72.5% | [8] 61.4% | [9] 62.8%

COc1ccc(/C(=C2\O[C@@H]([C@H]3COC(C)(C)O3)[C@H]3OC(C)(C)O[C@@H]23)c2cc(OC)c(OC)c(OC)c2)cc1O
active: [7] -22.2%
inactive: [1] 63.7% | [2] 68.3% | [3] 95.4% | [10] 99.2% | [4] 38% | [6] 48% | [8] 10.1% | [9] 121%
